Measurements as given in PubChem BioAssay (NCATS).
Results filed as inconclusive are left out. Calls of active or inactive are those of the source. The call rests on the fitted dose curve; in most records, active means well fitted inhibition curve with a large enough effect; inconclusive means small, poorly fitted or top-dose-only effect; inactive means flat fitted curve, though single readings scatter.

Experiments:
Assay in all cases: qHTS profiling for inhibitors of Plasmodium falciparum proliferation (AID 504749); further: nearly all actives have a fitted effect of over 60% in size
Settings in all cases: P. falciparum in erythrocytes, SYBR Green DNA, 72 h; series mostly up to 28.7 µM
AA1029 = system: AA1029
Outline: (§1)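 In a 72 h erythrocytic culture (37 C, humidified, 5% CO2) at 2.5% hematocrit and 0.3% starting parasitemia, compounds were tested; SYBR Green I in detergent lysis buffer stained parasite DNA overnight.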

CP211 = system: CP211
Outline: as §1

CP215 = system: CP215
Outline: as §1

CP260 = system: CP260
Outline: as §1

CP297 = system: CP297
Outline: as §1

CP315 = system: CP315
Outline: as §1

CP335 = system: CP335
Outline: as §1

DFO2036 = system: DFO2036
Outline: as §1

DIV30 = system: DIV30
Outline: as §1

FAB9 = system: FAB9
Outline: as §1

ICS = system: ICS
Outline: as §1

JCK = system: JCK
Outline: as §1

N140 = system: N140
Outline: as §1

PAD = system: PAD
Outline: as §1

PC15 = system: PC15
Outline: as §1

PC26 = system: PC26
Outline: as §1

TAB109 = system: TAB109
Outline: as §1

TAB113 = system: TAB113
Outline: as §1

TAB165 = system: TAB165
Outline: as §1

W2 = system: W2
Outline: as §1

Measured: Potency

CCCCCCCCCCCCCCCC(=O)OCC(COP(=O)(O)OCC[N+](C)(C)C)OC(=O)CCCCCCCCCCCCCCC (stereo not given)
inactive: all assays above

O=[N+]([O-])O[C@H]1CO[C@H]2[C@@H]1OC[C@H]2O
inactive: all assays above

CC(O)C(N)C(=O)O (stereo not given)
inactive: all assays above

C=C(NCc1ccccc1)c1ccccc1O
inactive: all assays above

CCCC[C@H](O)c1ccccc1
inactive: all assays above

OCCN1CC(O)C(O)C(O)C1CO (stereo not given)
inactive: all assays above

CC(=O)NC1[C@H](O)C[C@@](O)(C(=O)O)O[C@H]1[C@H](O)[C@H](O)CO (stereo not given in full)
inactive: all assays above

Cc1cn([C@H]2CC(F)[C@@H](CO)O2)c(=O)[nH]c1=O (stereo not given in full)
inactive: all assays above

O=C1CC[C@H](C(=O)N[C@@H]2C[C@H]2c2ccccc2)N1
inactive: all assays above

CC(=O)OCC(=O)[C@@]1(O)CCC2C3CCC4=CC(=O)C=CC4(C)C3C(O)C[C@]21C (stereo not given in full)
inactive: all assays above

O=C1NC(=O)C2C3C=CC(C3)C12 (stereo not given)
inactive: all assays above

Cc1cnc(C(=O)O)cn1
inactive: all assays above
